Measured values: PubChem BioAssay AID2100 (National Center for Advancing Translational Sciences (NCATS), 2009)
The campaign covered roughly 300,000 compounds. About 1,200 (0.4%) were called active. Not shown: some 3% with an inconclusive outcome. Calls come from the whole dose curve; as a rule, active = well fitted inhibition curve with a large enough effect; inconclusive = small, poorly fitted or top-dose-only effect, or another doubt; inactive = no such curve, though single readings can be large or run the other way. The entries come from a sample that favours actives as a whole. Entries that show only a call come without a potency.

Molecular target: Lysosomal alpha-glucosidase (Homo sapiens) (UniProt P10253)
Experiment: qHTS Assay for Inhibitors and Activators of Human alpha-Glucosidase Cleavage of Glycogen;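 note: the screen sought inhibitors and activators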
Settings: recombinant GAA, glycogen substrate, Amplex Red glucose oxidase fluorescence; series mostly up to 76.4 µM
From the text: NIH Chemical Genomics Center [NCGC] NIH Molecular Libraries Probe Production Centers Network [MLPCN] MLPCN Grant: R03 MH084841-01 Assay Submitter (PI): Wei Zheng NCGC Assay Overview: Alpha-glucosidase is responsible for the hydrolysis of terminal, non-reducing 1,4-linked alpha-D-glucose residues, which releases alpha-D-glucose. It is a lysosomal hydrolase that is required for the degradation of a small percentage (1-3%) of cellular glycogen in humans. Deficiency of this enzyme results in glycogen-storage disease type II (GSDII), also referred to as Pompe disease, an autosomal recessive disorder. Structurally normal glycogen is accumulated in the lysosomes and cytoplasm in affected patients, primarily in muscle tissues. Excessive glycogen storage within lysosomes may interrupt normal functioning of other organelles and leads to cellular injury. In turn, this leads to enlargement and dysfunction of the entire organ involved (eg: cardiomyopathy and muscle weakness). It has been reported that the improper folding and trafficking of alpha-glucosidase resulting from genetic mutations may account for a significant number of Pompe patients. […] We optimized this alpha-glucosidase assay in 1536-well plate format for identification of novel small molecule inhibitors or activators with structures other than the sugar analogs in order to develop new pharmacological chaperones. Previous assays of alpha-Glucosidase have utilized a non-natural fluorescent substrate to probe enzyme activity. The present assay measures enzyme activity on glycogen using a coupled-assay system to glucose oxidase.
NCGC Assay Protocol Summary: This is an enzyme assay using glycogen from bovine liver (Sigma catalog #: G0885) as the substrate and recombinant human alpha-glucosidase as the enzyme preparation. Upon hydrolysis of the substrate, the glucose product can be detected using the Amplex Red Glucose Oxidase Assay Kit (Invitrogen catalog #: A22189). The product of this reaction can be read with a fluorescence plate reader with an excitation at 573 nm and an emission at 610 nm. Data were normalized to the controls for basal activity (without enzyme) and 100% activity (with enzyme). The AC50 values were determined from concentration-response data modeled with the standard Hill equation. Assay buffer for enzyme reaction: 50 mM citric acid (titrated with potassium phosphate to pH 5.0), 0.01% Tween-20 (pH 5.0 is an optimal condition for this enzyme assay) Assay buffer for Amplex Red reaction: Tris-HCl, pH 7.5 1536-well assay protocol for the alpha-glucosidase assay: (1) Add 2 ul/well alpha-glucosidase enzyme solution (4 nM final) (2) Add 23 nL compounds in DMSO solution. The final titration was 0.7 nM to 77 uM. (3) Add 1 ul of glycogen substrate solution (30 ug) (4) Incubate at 37 C for 40 min (5) Add 2 ul tris-HCl buffer with Amplex Red reagents (6) Incubate 45 min at room temperature. (7) Detect the assay plate in a ViewLux plate reader (PerkinElmer) with Ex=573 nm and Em=610nm. Keywords: Alpha-glucosidase, Pompe Disease, pharmacological chaperone, chaperone therapy, high throughput screening, alpha-glucosidase inhibitor, MLSMR, MLSCN, NIH Roadmap, qHTS and NCGC
Potency is the fitted concentration of half-maximal effect.

Structure (SMILES) | Potency
Fc1ccc(N2CCN(Cc3ccc4c(c3)OCO4)CC2)cc1 | inactive
Cn1cc(/C=C/c2nc3ccccc3c(=O)n2-c2ccccc2)c2ccccc21 | inactive
Oc1cc2c(cc1CN1CCN(c3ccccc3)CC1)OCO2 | 2000 nM (active)
Cc1ccc(NC(=O)N(Cc2ccc3c(c2)OCO3)C2CCN(Cc3ccccc3)CC2)cc1F | inactive
CC(C)c1ccc(O)c(CN2CCN(c3ccccc3)CC2)c1 | inactive
